test: activators of LNCaP cell differentiation, retest, confirmation, side scatter shift, flow cytometry (AID 1069); details: 4 d, side scatter shift, at 10 µM, stronger effect = higher value;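 note: LNCaP human prostate cancer cells in low-serum medium with charcoal-stripped FBS; percent of cells with raised granularity gated so DMSO controls show 10%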

Point of comparison: O=C(NCCCN1CCOCC1)c1cc2c(s1)CSC2, side scatter shift 9.2%. Against it:
- O=C(CSc1nc2c(c(=O)n1-c1ccc(F)cc1)SCC2)NCC1CCCO1 (stereo not drawn) — lower, 3.9%
- CCn1c(C(=O)NCCCN2CCc3ccccc3C2)cc2sccc21 — higher, 14.8%
- CC1CCCCN1CCNC(=O)c1ccc2c(=O)n(CCc3ccccc3)c(=O)[nH]c2c1 (stereo not drawn) — higher, 18.2%
- COc1ccc(-c2noc(CCC(=O)NCCCN3CCC(C)CC3)n2)cc1 — lower, 4.9%
- Cc1ccccc1-c1nc(CN2CCC(C(=O)NCCCN3CC(C)CC(C)C3)CC2)c(C)o1 (stereo not drawn) — higher, 78.4%
- Cc1ccc(Oc2ccc(S(=O)(=O)N3CCOCC3)cc2C(N)=O)c(-n2nc3ccccc3n2)c1 — higher, 21.3%
- Cc1cc(N2C(=O)C3C4C=CC(C4)C3C2=O)ccc1Br (stereo not drawn) — higher, 16.5%
- CCOC(=O)N1CCN(S(=O)(=O)c2ccc(C(=O)Nc3nc4ccccc4s3)cc2)CC1 — lower, 5.15%
- CC(C)n1c(=S)[nH]c2c1c(=O)[nH]c(=O)n2C — lower, 2.4%
- CCOC(=O)c1c(-c2ccc(C)o2)csc1NC(=O)CN1CCN(CC)CC1 — lower, 8.3%
- CCOC(=O)c1c(NCc2ccc3c(c2)OCO3)c2ccccc2[nH]c1=O — lower, 4.75%
- CCOc1ccc(C(=O)Nc2ccc(Cl)cn2)cc1Cl — lower, 2.75%
- Cc1nnc(NCc2n[nH]c(=O)c3ccccc23)c2ccccc12 — lower, 6.5%
- CCN(CCNC(=O)C1CCCN(Cc2nc(-c3ccc(OC)cc3)oc2C)C1)c1ccccc1 (stereo not drawn) — higher, 35.5%
- COc1ccc2cc3cc(C(=O)Nc4ccccc4N4CCN(C)CC4)oc3nc2c1 — higher, 42.7%
- CN(CC(O)COc1ccc(OCC(O)CN(C)C2CCCCC2)cc1)C1CCCCC1 (stereo not drawn) — lower, 8.9%
- Cc1ccc(-c2noc(CCC(=O)NCCCN3CCN(c4cccc(Cl)c4)CC3)n2)cc1 — higher, 11.5%
- COc1ccc(-c2coc3c(CN4CCCCC4)c(O)c(CN4CCCCC4)c(O)c3c2=O)cc1 — lower, 3.3%
- Cc1cc(=O)n2nc(N3CCCC(C(=O)NCCCN4CCc5ccccc5C4)C3)sc2n1 (stereo not drawn) — higher, 9.3%
- COc1ccc(OC)c(N=Cc2c(O)[nH]c3ccccc23)c1 — lower, 6.1%
- O=C(NCCCN1CCN(c2ccccc2F)CC1)C1CCC(=O)N1C1CCCC1 (stereo not drawn) — lower, 2.35%
- CCc1ccc(-c2nc(CN3CCC(C(=O)NCc4ccccc4OC)CC3)c(C)o2)cc1 — higher, 14.5%
- COc1ccc(N2CCN(CCCNC(=O)CC3Oc4ccc(C)cc4NC3=O)CC2)cc1 (stereo not drawn) — lower, 9.05%
- CCOC(=O)C1=C(C)N=c2s/c(=C\c3ccncc3)c(=O)n2C1c1ccc2c(c1)OCO2 (stereo not drawn) — lower, 6.4%
- N#CC1=C(N)OC2=C(C(=O)CCC2)C1c1ccc(OC(=O)N2CCOCC2)cc1 (stereo not drawn) — lower, 2.45%
- CN(C(=O)c1ccccn1)c1nnc(-c2cccnc2)s1 — lower, 2.1%
- CN(C)CCCN1c2ccccc2CCc2ccc(Cl)cc21 — higher, 48.4%
- CN1CCN(CC(=O)Nc2ccc(Cl)cc2Cl)CC1 — lower, 6.1%
- Cc1cccc(-c2nsc(SCC(=O)Nc3nccs3)n2)c1 — lower, 6.2%
- CN1C(=O)c2ccc(S(=O)(=O)c3ccc(C(=O)O)cc3)cc2C1=O — lower, 5.75%
- Cc1cc(N2CCN(C)CC2)nc2ccc(NC(=O)c3ccc4c(c3)OCO4)cc12 — higher, 24.6%
- CCCS(=O)(=O)N1CCCC(C(=O)NCCCN2CCN(c3cccc(Cl)c3)CC2)C1 (stereo not drawn) — lower, 6.55%
- COC(=O)Nc1sccc1C(=O)Nc1sccc1C(=O)OC — lower, 8.85%
- COc1ccc(S(=O)(=O)Nc2ccc(F)c(Cl)c2)cc1OC — lower, 6.75%
- CCOc1cccc(-c2nnc3n2N=C(c2cc(OC)ccc2OC)CS3)c1 — higher, 14.1%
- Cc1ccc(C)c2[nH]c(=O)c(CN(CCN3CCCC3)C(=O)Nc3cccc(Cl)c3)cc12 — higher, 49.6%
- COc1ccc(Nc2nc(N3CCCC3)c3ccccc3n2)cc1 — higher, 21.6%
